PubChem BioAssay
The source made the active and inactive calls.

Assay: budding yeast growth changes without added modifier – OD600, strain BY4716, 24 h, basal condition, primary screen (AID 1173)
Settings: S. cerevisiae BY4716 growth, OD600, 24 h; higher = more signal, called active from +8 up or from −8 down

z-score, inactive:
COc1cc(OC)c(C(O)C2C=CC3C(=O)NC(=O)C3N2Nc2ccccn2)cc1Br (configuration not stated) -0.991
C=CCNC(=O)[C@@H]1[C@H]2C(=O)O[C@H](c3ccccc3)[C@H](c3ccccc3)N2[C@H](c2ccc(OCCO)cc2)[C@@]12C(=O)N(C(=O)OCCOC)c1ccc(C#CCC(C(=O)OC)C(=O)OC)cc12 1.01
COC(=O)c1c(CC[C@@H](CO)NC(=O)NCCc2c[nH]c3ccccc23)oc(C(=O)Cc2ccccc2)c1C(=O)OC -1.46
O=C(O)[C@H](Cc1ccccc1)n1cc(-c2ccccc2)nn1 0.0419
CC(C)NC(=O)[C@@]1(Cc2ccccc2I)c2ccccc2C(=O)N(Cc2ccccc2Cl)[C@H]1c1ccc(CO)cc1 -0.673
CC(C)=CCCC(C)=CC(O)C1C=CC2C(=O)N(c3ccccc3)C(=O)C2N1Nc1ccc(C(C)C)cc1 (configuration not stated) 0.125
[N-]=[N+]=NCc1ccccc1[C@H]1OC(c2ccc(OCCCO)cc2)=N[C@@]1(Cc1ccccc1)C(=O)N1CCCCC1 -1.95
CC(C)N1CC=CC23O[C@@H]4C=CCOC(=O)[C@@H]4[C@H]2C(=O)N(CCCCCO)[C@@H]3C1=O (some centres not stated) -0.746
CCOC(=O)[C@H]1C/C=C/C[C@H](C(=O)OCC)C(=O)O[C@H]2[C@@H](OC)O[C@H](CO)[C@@H](OC(=O)c3ccc(Br)cc3)[C@@H]2OC1=O -0.775
O=C(O)[C@H]1C[C@H]2C(=O)N3CCC[C@H]3C(=O)N2[C@H]1c1ccc(O)cc1 -0.171
[N-]=[N+]=Nc1ccccc1C[C@@]1(C(=O)N2CCCCC2)N=C(c2ccc(OCCCO)cc2)O[C@@H]1c1ccccc1N=[N+]=[N-] -0.893
CCOC(=O)C1=CC[C@@H](c2ccccc2)N(S(=O)(=O)c2ccc(C)cc2)[C@H]1c1ccc(CC)cc1 1.82
O=C1[C@H]2C=C(Br)[C@H](C[C@@H]2OCCCCCCO)[C@@]12CO2 -1.3
COc1cc2c(cc1O)C(c1cccs1)N(Cc1ccc([N+](=O)[O-])o1)CC2 (configuration not stated) -2.05
CCCNC(=O)[C@@]1(Sc2ccc(C)cc2)CC(=O)N(Cc2ccccc2C(F)(F)F)[C@@H]1c1ccc(CO)cc1I -3.06
O=C1OCCC=C[C@H]2OC34C=CCN(Cn5nnc6ccccc65)C(=O)[C@H]3N(CCO)C(=O)[C@@H]4C12 (some centres not stated) 0.202
C=CCNC(=O)[C@@H]1[C@H]2C(=O)O[C@H](c3ccccc3)[C@H](c3ccccc3)N2[C@H](c2ccc(OCCO)cc2)[C@@]12C(=O)N(C(=O)OCCOC)c1ccc(C#CCNC(N)=O)cc12 1.04
CCCC1(C(=O)OC)C=C2C(=C(c3ccccc3)C(=O)C2C)CN1 (configuration not stated) 0.629
O=C1O[C@@H](c2ccccc2)[C@@H](c2ccccc2)N2[C@@H](c3ccc(OCCO)cc3)[C@]3(C(=O)Nc4ccc(C#CCCO)cc43)[C@@H](C(=O)NC[C@H](O)c3ccccc3)[C@H]12 1.49
COc1ccc(CCNC(=O)[C@@]2(c3ccc([N+](=O)[O-])cc3)CC(=O)N(CC34CC5CC(CC(C5)C3)C4)[C@@H]2c2ccc(CO)cc2I)cc1 0.0097
COc1ccc([C@H]2C[C@H]3C(Br)=C[C@@]2(CO)C(=O)[C@]32CO2)cc1 -4.42
O=C(NC1CC1)[C@@H]1c2ccccc2C(=O)N(Cc2cc(F)cc(C(F)(F)F)c2)[C@H]1c1ccc(CO)cc1 -0.626
COC(=O)[C@@]1(Cc2ccc(OC)cc2)[C@H]2c3cc(C(=O)N4CCCC4)n(CCCNc4ncc(C(F)(F)F)cc4Cl)c3C[C@H]2CN1C(=O)c1ccccc1 1.01
CO[C@H]1O[C@H](CO)[C@@H](OC(=O)Nc2ccc(Oc3ccccc3)cc2)[C@H](OC(=O)Nc2ccc3c(c2)OCO3)[C@@H]1OC(=O)Nc1ccc2c(c1)OCO2 0.77
C=C(CCCC)/C(=C/C[C@H](OC(C)=O)c1ccccc1OCCO)c1cnc2ccccc2c1 -0.468
CC(C)(C)OC(=O)CC[C@@]1(C(=O)N2CCCCC2)N=C(c2ccc(OCCCO)cc2)O[C@@H]1c1ccccc1 -0.563
O=C(CS)NCCCCCNC(=O)[C@@H]1C[C@@H]2C(=O)NCC(=O)N2[C@@H]1c1ccc(O)cc1 0.272
